Assay results reported in paper PMC7862700, “An all-to-all approach to the identification of sequence-specific readers for epigenetic DNA modifications on cytosine”.

How the values were obtained:
Experiment in all cases: DAPPL (digital affinity profiling via proximity ligation, sequencing); 10 mM Tris-HCl pH 7.5, 50 mM NaCl, 1 mM DTT, 4% glycerol, room temperature, 30 min; GST-TFs on glutathione beads, 16-mer random dsDNA library, 0.1% formaldehyde crosslink after washing; high values mean tight binding
[1] = molecular target: T1, FEV (Homo sapiens, UniProt Q99581 1-238); details: protein: recombinant; tags: N-terminal GST; dsDNA, one strand shown
T1 sequence: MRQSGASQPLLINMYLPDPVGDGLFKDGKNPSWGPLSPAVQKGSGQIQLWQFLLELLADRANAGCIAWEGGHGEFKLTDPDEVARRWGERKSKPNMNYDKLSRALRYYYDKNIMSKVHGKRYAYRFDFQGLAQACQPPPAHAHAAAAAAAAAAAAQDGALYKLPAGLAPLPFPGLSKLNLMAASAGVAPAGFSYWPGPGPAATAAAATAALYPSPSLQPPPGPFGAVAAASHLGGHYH
Procedure, shortened: (§1)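 Binding signal is each hexamer's read frequency for a factor divided by its frequency in the tag-only sample. The factors were GST-fused human transcription factors from yeast, captured on glutathione beads, DNA-barcoded and pooled with that sample. Pools were incubated with 200 nmole of a random double-stranded 16-mer DNA library in Tris/NaCl/DTT/glycerol buffer at room temperature for 30 min, then washed, crosslinked with 0.1% formaldehyde, proximity-ligated with BsaI/T4 ligase (1 h, 37 °C), PCR-amplified and sequenced on an Illumina NextSeq500.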

[2] = molecular target: ETV5 (Homo sapiens, UniProt P41161 1-510); details: protein: recombinant; tags: N-terminal GST; dsDNA, one strand shown
Procedure, shortened: as §1

[3] = molecular target: HSF1 (Homo sapiens, UniProt Q00613 1-529); details: protein: recombinant; tags: N-terminal GST; chain copies: 3; dsDNA, one strand shown
Procedure, shortened: as §1

[4] = molecular target: T2, SPIC (Homo sapiens, UniProt Q8N5J4 1-248); details: protein: recombinant; tags: N-terminal GST; dsDNA, one strand shown
T2 sequence: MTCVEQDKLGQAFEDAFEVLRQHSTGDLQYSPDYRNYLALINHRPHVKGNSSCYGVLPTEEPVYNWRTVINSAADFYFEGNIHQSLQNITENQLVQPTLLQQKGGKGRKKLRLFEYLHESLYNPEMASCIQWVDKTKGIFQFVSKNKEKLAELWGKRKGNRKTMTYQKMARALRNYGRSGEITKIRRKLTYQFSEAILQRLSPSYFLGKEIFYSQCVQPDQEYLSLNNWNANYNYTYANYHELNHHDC
Procedure, shortened: as §1

[5] = molecular target: ELF4 (Homo sapiens, UniProt Q99607 1-663); details: protein: recombinant; tags: N-terminal GST; dsDNA, one strand shown
Procedure, shortened: as §1

[6] = molecular target: T3, ELK4 (Homo sapiens, UniProt P28324-2 1-405); details: protein: recombinant; tags: N-terminal GST; dsDNA, one strand shown
T3 sequence: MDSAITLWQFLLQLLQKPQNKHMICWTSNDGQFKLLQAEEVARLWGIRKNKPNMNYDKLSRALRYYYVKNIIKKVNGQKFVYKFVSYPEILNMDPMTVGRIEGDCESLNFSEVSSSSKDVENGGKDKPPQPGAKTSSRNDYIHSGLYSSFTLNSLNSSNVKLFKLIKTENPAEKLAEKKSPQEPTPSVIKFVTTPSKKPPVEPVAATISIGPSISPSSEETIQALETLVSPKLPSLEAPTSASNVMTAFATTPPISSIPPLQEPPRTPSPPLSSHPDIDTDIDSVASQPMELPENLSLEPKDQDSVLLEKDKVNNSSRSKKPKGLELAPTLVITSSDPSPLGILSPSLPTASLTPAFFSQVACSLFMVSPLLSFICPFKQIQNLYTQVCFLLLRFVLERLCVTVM
Procedure, shortened: as §1

[7] = molecular target: T4, ETV2 (Homo sapiens, UniProt O00321 1-342); details: protein: recombinant; tags: N-terminal GST; dsDNA, one strand shown
T4 sequence: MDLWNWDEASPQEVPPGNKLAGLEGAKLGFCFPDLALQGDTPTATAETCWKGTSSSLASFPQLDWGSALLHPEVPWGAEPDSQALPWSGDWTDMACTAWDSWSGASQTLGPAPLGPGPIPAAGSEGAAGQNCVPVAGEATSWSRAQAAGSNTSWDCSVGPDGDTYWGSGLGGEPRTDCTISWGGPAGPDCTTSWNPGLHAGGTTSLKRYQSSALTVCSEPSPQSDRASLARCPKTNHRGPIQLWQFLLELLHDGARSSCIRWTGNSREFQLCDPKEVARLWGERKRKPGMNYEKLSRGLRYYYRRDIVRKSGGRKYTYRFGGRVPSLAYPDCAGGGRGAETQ
Procedure, shortened: as §1

[8] = molecular target: T5, ELF3 (Homo sapiens, UniProt P78545 1-371); details: protein: recombinant; tags: N-terminal GST; dsDNA, one strand shown
T5 sequence: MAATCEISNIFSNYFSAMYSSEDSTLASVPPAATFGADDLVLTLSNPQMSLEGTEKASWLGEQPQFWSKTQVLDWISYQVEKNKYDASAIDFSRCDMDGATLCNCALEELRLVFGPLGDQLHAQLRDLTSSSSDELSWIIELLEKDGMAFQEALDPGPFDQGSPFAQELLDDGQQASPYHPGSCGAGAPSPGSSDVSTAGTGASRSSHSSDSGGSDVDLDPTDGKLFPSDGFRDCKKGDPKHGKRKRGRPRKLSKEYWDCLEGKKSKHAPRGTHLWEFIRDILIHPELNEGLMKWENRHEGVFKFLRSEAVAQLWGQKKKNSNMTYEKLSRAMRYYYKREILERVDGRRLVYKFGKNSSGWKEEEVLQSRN
Procedure, shortened: as §1

[9] = molecular target: CRX (Homo sapiens, UniProt O43186 1-299); details: protein: recombinant; tags: N-terminal GST; dsDNA, one strand shown
Procedure, shortened: as §1

[10] = molecular target: ETV1 (Homo sapiens, UniProt P50549 1-477); details: protein: recombinant; tags: N-terminal GST; dsDNA, one strand shown
Procedure, shortened: as §1

[11] = molecular target: T6, ERF (Homo sapiens, UniProt P50548 1-548); details: protein: recombinant; tags: N-terminal GST; dsDNA, one strand shown
T6 sequence: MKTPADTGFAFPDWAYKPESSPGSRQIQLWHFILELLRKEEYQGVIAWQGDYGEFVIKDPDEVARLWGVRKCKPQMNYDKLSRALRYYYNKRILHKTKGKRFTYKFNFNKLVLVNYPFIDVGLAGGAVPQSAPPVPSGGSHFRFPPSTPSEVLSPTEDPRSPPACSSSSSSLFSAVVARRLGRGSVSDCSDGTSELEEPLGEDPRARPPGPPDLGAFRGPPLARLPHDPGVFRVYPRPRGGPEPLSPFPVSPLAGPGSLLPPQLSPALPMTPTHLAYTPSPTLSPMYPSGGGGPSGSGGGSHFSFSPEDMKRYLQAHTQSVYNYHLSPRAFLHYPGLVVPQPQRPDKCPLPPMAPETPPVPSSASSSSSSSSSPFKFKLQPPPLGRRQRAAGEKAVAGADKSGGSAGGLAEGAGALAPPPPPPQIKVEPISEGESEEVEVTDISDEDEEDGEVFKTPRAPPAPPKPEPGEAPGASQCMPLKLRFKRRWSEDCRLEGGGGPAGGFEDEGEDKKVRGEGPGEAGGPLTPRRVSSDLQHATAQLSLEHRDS
Procedure, shortened: as §1

[12] = molecular target: T7, ETV3L (Homo sapiens, UniProt Q6ZN32 1-361); details: protein: recombinant; tags: N-terminal GST; dsDNA, one strand shown
T7 sequence: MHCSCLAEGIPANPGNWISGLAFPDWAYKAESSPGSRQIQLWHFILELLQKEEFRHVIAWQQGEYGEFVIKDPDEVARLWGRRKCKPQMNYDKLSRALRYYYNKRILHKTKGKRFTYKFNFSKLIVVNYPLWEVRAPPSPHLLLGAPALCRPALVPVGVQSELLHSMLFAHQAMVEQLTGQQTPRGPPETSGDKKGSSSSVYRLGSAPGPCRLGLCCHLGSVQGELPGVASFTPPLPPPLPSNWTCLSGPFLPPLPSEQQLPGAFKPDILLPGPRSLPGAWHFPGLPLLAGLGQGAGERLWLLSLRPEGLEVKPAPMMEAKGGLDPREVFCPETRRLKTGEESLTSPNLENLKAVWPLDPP
Procedure, shortened: as §1

[13] = molecular target: T8, ETS2 (Homo sapiens, UniProt P15036 1-469); details: protein: recombinant; tags: N-terminal GST; dsDNA, one strand shown
T8 sequence: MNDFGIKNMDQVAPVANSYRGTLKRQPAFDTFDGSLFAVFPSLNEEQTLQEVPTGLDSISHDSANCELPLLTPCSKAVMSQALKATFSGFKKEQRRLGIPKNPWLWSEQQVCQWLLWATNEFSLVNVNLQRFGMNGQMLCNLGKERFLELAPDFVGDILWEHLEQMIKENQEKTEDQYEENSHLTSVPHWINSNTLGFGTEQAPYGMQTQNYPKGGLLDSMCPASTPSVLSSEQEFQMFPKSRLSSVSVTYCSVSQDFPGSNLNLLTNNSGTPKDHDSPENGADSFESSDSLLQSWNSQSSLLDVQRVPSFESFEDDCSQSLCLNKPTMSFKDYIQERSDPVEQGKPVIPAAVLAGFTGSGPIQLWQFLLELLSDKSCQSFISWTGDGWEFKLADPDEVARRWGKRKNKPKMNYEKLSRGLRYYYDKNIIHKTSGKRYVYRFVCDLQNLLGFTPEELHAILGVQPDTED
Procedure, shortened: as §1

[14] = molecular target: T9, SPDEF (Homo sapiens, UniProt O95238 1-335); details: protein: recombinant; tags: N-terminal GST; dsDNA, one strand shown
T9 sequence: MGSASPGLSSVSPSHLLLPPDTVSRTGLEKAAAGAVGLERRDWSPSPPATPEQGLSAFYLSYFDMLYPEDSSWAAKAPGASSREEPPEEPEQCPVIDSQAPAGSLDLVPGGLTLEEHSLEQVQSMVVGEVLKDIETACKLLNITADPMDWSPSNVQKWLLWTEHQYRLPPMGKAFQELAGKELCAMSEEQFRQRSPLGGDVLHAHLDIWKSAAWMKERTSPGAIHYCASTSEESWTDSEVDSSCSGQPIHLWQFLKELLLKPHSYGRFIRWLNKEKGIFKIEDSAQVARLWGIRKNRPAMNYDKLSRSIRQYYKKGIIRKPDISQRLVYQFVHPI
Procedure, shortened: as §1

[15] = molecular target: T10, ETV7 (Homo sapiens, UniProt Q9Y603 1-341); details: protein: recombinant; tags: N-terminal GST; dsDNA, one strand shown
T10 sequence: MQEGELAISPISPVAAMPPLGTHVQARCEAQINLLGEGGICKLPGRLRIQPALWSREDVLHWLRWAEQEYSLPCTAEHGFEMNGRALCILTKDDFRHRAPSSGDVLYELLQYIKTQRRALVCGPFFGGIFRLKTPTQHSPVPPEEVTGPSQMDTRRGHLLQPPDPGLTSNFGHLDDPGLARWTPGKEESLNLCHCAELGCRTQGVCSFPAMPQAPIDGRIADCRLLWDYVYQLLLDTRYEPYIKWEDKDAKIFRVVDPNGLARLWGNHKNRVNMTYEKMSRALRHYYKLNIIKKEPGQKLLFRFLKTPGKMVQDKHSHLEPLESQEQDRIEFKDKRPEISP
Procedure, shortened: as §1

[16] = molecular target: T11, ELF5 (Homo sapiens, UniProt Q9UKW6-2 1-255); details: protein: recombinant; tags: N-terminal GST; dsDNA, one strand shown
T11 sequence: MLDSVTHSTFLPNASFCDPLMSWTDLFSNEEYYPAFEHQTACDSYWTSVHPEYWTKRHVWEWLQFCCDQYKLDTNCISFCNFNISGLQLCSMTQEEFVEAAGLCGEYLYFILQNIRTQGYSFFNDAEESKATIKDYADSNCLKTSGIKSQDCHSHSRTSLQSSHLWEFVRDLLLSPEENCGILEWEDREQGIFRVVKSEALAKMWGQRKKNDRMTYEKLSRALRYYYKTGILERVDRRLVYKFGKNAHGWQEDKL
Procedure, shortened: as §1

[17] = molecular target: T12, ETV3 (Homo sapiens, UniProt P41162-2 1-143); details: protein: recombinant; tags: N-terminal GST; dsDNA, one strand shown
T12 sequence: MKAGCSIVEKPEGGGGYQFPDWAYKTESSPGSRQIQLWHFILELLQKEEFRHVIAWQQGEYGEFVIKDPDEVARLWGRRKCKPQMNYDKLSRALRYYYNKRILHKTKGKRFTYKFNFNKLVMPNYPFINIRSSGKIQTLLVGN
Procedure, shortened: as §1

[18] = molecular target: ETV6 (Homo sapiens, UniProt P41212 1-452); details: protein: recombinant; tags: N-terminal GST; dsDNA, one strand shown
Procedure, shortened: as §1

Sequence of ETV1 (P50549 whole entry): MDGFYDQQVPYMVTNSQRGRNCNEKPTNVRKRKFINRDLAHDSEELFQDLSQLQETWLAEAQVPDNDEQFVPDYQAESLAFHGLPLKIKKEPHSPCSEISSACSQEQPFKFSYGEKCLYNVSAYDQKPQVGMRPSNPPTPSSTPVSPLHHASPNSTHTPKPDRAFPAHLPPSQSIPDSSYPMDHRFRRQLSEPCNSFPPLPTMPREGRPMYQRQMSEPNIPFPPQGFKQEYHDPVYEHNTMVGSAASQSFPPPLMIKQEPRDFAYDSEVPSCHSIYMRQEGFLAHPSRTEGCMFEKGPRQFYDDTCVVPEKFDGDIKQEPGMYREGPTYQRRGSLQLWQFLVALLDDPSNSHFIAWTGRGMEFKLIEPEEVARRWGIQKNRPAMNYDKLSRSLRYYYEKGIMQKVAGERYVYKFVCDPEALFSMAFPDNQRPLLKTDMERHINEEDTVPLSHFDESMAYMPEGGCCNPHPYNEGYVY
Sequence of ETV6 (P41212 whole entry): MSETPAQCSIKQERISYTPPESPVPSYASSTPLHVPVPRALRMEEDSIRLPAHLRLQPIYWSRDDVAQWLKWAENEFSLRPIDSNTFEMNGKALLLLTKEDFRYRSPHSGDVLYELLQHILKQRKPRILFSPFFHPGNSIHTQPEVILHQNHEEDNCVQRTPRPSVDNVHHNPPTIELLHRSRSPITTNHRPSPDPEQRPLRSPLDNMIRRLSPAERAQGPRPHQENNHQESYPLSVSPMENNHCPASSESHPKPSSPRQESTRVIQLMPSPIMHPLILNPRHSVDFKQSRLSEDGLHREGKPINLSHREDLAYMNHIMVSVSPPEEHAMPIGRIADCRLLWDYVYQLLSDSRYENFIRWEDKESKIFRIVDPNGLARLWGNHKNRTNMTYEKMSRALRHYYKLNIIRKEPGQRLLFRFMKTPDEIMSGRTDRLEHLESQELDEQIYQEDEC
Sequence of CRX (O43186 whole entry): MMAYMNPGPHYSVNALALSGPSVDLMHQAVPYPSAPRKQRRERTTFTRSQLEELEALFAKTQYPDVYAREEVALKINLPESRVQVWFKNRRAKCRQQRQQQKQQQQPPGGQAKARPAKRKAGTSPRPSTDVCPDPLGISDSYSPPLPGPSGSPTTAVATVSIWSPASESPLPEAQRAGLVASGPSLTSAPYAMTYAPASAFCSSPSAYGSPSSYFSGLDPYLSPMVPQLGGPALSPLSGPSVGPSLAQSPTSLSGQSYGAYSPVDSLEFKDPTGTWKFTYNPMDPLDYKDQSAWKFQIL
Sequence of ETV5 (P41161 whole entry): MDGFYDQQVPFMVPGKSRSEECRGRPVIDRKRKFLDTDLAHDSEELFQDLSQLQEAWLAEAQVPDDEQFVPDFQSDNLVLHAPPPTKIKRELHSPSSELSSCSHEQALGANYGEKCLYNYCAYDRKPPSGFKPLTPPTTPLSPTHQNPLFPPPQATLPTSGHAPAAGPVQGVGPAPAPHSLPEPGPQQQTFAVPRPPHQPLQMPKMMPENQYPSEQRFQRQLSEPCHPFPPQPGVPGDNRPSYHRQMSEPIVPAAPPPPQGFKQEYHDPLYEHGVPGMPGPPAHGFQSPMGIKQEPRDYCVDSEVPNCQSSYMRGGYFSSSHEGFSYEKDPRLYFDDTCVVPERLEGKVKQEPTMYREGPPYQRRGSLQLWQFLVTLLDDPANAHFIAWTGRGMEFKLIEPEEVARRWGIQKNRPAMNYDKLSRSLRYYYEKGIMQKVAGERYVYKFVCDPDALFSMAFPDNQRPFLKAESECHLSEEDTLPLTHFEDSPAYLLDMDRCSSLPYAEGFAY
Sequence of HSF1 (Q00613 whole entry): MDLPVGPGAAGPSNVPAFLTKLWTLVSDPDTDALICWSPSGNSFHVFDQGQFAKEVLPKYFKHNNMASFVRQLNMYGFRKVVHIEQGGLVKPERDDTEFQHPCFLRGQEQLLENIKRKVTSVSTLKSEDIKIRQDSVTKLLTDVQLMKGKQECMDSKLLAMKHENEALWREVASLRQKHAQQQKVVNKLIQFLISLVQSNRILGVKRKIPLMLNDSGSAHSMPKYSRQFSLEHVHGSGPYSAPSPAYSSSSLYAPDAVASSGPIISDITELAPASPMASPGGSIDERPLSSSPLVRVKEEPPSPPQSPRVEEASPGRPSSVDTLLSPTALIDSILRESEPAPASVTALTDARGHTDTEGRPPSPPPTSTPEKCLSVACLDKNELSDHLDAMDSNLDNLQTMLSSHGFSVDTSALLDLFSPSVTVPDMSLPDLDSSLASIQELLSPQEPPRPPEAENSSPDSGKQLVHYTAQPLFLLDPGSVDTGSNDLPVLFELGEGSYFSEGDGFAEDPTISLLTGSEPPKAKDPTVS
Sequence of ELF4 (Q99607 whole entry): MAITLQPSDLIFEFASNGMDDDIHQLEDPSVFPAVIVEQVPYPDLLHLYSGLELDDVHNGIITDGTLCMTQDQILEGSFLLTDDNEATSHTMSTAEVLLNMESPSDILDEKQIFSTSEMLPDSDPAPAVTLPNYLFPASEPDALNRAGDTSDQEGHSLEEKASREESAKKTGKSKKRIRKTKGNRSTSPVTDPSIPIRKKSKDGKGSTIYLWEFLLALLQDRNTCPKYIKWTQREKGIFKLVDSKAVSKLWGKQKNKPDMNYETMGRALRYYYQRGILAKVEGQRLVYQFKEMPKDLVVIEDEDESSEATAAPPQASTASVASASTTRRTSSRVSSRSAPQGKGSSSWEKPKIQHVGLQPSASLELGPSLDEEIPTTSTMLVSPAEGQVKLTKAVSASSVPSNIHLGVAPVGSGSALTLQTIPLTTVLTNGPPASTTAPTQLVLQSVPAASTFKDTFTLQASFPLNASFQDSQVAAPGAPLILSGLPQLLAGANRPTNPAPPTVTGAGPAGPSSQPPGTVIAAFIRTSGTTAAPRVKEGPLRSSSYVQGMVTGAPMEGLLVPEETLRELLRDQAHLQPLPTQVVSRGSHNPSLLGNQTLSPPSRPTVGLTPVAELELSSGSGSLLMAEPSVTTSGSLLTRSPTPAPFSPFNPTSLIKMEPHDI

GCCTAA
binding signal [1]: 1.21 fold enrichment (6-mer frequency, TF over GST control)
binding signal [2]: 1.19 fold enrichment (6-mer frequency, TF over GST control)
binding signal [3]: 1.38 fold enrichment (6-mer frequency, TF over GST control)
binding signal [4]: 1.35 fold enrichment (6-mer frequency, TF over GST control)
binding signal [5]: 1.25 fold enrichment (6-mer frequency, TF over GST control)
binding signal [6]: 1.25 fold enrichment (6-mer frequency, TF over GST control)
binding signal [7]: 1.19 fold enrichment (6-mer frequency, TF over GST control)
binding signal [8]: 1.35 fold enrichment (6-mer frequency, TF over GST control)
binding signal [9]: 1.84 fold enrichment (6-mer frequency, TF over GST control)
binding signal [10]: 1.22 fold enrichment (6-mer frequency, TF over GST control)
binding signal [11]: 1.22 fold enrichment (6-mer frequency, TF over GST control)
binding signal [12]: 1.22 fold enrichment (6-mer frequency, TF over GST control)
binding signal [13]: 1.31 fold enrichment (6-mer frequency, TF over GST control)
binding signal [14]: 1.11 fold enrichment (6-mer frequency, TF over GST control)
binding signal [15]: 1.19 fold enrichment (6-mer frequency, TF over GST control)
binding signal [16]: 1.18 fold enrichment (6-mer frequency, TF over GST control)
binding signal [17]: 1.21 fold enrichment (6-mer frequency, TF over GST control)
binding signal [18]: 1.13 fold enrichment (6-mer frequency, TF over GST control)
